“And” between values parts separate entries of the source, which are not always exact repeats. Identical values can stand only once. Records with an inconclusive call do not appear. Some structures have more than one record in an assay (separate samples or runs), and their calls can disagree. The source made the active and inactive calls. How the source made its calls, unless noted: active means hit-call score of the fitted dose curve at least 0.9, where 1 is the maximum; inactive means score below 0.9.
Columns and labels:
[1] = CCTE_Shafer_MEA_dev_bursting_electrodes_number: CCTE's Neural Network Formation Assay for Number of Bursting Electrodes, Shafer Lab (AID 2284043; active means hit-call score of the fitted dose curve at least 0.9, where 1 is the maximum;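 further: potency is for loss of bursting electrodes relative to DMSO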)
Summary of the method: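 Primary rat cortical neurons plated on 16-electrode MEA wells, exposed from day 0 with compound renewed at DIV 5 and 9. Electrodes bursting ≥1 burst per 2 min counted on days 5, 7, 9 and 12; trapezoidal AUC across days, fitted for loss versus DMSO.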

[2] = CCTE_Shafer_MEA_dev_per_burst_interspike_interval: CCTE's Neural Network Formation Assay for Burst Interspike Interval, Shafer Lab (AID 2284044);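 further: potency for a decrease of within-burst interspike interval below DMSO level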
Summary of the method: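 Readout is the average time between spikes inside single-electrode bursts, taken as a well mean across bursting electrodes. Cortical neurons from rat developed networks on MEA plates under continuous 12-day exposure; recordings on days 5, 7, 9 and 12 were integrated by trapezoidal AUC.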

[3] = CCTE_Shafer_MEA_dev_burst_duration_mean: CCTE's Neural Network Formation Assay for Mean Burst Duration, Shafer Lab (AID 2284045);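 further: curve fitted for loss meaning shorter burst duration than DMSO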
Summary of the method: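 Primary rat cortical neurons on 48-well 16-electrode MEA plates, exposed from day 0 with renewal at DIV 5 and 9; spontaneous activity recorded on days 5, 7, 9, 12. Well-mean burst duration across bursting electrodes, collapsed as trapezoidal AUC; DMSO baseline.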

[4] = CCTE_Shafer_MEA_dev_interburst_interval_mean: CCTE's Neural Network Formation Assay for Mean Interburst Interval, Shafer Lab (AID 2284046);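 further: well-mean interburst interval of bursting electrodes as AUC over four recording days; curve fitted for decrease in interburst interval relative to DMSO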
Summary of the method: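 Primary rat cortical neurons on PEI-coated 48-well MEA plates (laminin added with cells at plating) (16 electrodes/well), exposed from plating day 0 with renewal at DIV 5 and 9. Mean inter-burst interval averaged over bursting electrodes, AUC across days 5, 7, 9, 12; DMSO baseline.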

[5] = CCTE_Shafer_MEA_dev_inter_network_spike_interval_mean: CCTE's Neural Network Formation Assay for Mean Inter-network Spike Interval, Shafer Lab (AID 2284047);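 on AC50: potency for a decrease in mean inter-network spike interval below DMSO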
Summary of the method: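 Mean time between consecutive network-spike peaks, recorded extracellularly (adaptive spike detection) on DIV 5, 7, 9 and 12, summarized as trapezoidal AUC. Rat cortical cultures on MEAs dosed continuously days 0–12, re-dosed at feeds; loss-of-signal fit relative to DMSO.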

[6] = CCTE_Shafer_MEA_dev_network_spike_number: CCTE's Neural Network Formation Assay for Number of Network Spikes, Shafer Lab (AID 2284048);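 further: fit as a loss of signal meaning fewer network spikes than DMSO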
Summary of the method: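 Primary rat cortical neurons on PEI/laminin 48-well MEA plates, dosed from plating day 0 for 12 days, renewed at DIV 5 and 9. Network spike counts recorded DIV 5, 7, 9, 12, collapsed as trapezoidal AUC; DMSO baseline.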

[7] = CCTE_Shafer_MEA_dev_network_spike_peak: CCTE's Neural Network Formation Assay for Mean Number of Electrodes in Network Spike, Shafer Lab (AID 2284049);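 further: fitted for loss of signal meaning fewer electrodes in network spikes than DMSO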
Summary of the method: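 Network-spike peak electrode count from recordings on days 5, 7, 9 and 12 was combined as trapezoidal area under the curve. Rat cortical cultures were treated continuously from plating, with compound renewed at each feed (DIV 5, 9); fits versus DMSO.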

[8] = CCTE_Shafer_MEA_dev_spike_duration_mean: CCTE's Neural Network Formation Assay for Mean Spike Duration, Shafer Lab (AID 2284051);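 further: mean network spike duration pooled as area under curve over DIV 5 to 12 recordings; potency for a decrease in mean network spike duration versus DMSO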
Summary of the method: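 Spontaneous activity was recorded on days 5, 7, 9 and 12 from rat cortical cultures grown on microelectrode arrays and dosed continuously from day 0, with media and compound renewed after the DIV 5 and 9 recordings. Network-spike duration was collapsed by area under the curve.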

[9] = CCTE_Shafer_MEA_dev_network_spike_duration_std: CCTE's Neural Network Formation Assay for Standard Deviation of Network Spike Duration, Shafer Lab (AID 2284052);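 further: hits are decreases in network spike duration SD versus DMSO vehicle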
Summary of the method: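 Network spike duration variability was collapsed across recordings on days 5, 7, 9 and 12 by trapezoidal area-under-curve and fitted downward against DMSO. Cultures were rat cortical neurons on PEI-coated MEA plates, dosed continuously from plating, refed with compound DIV 5/9.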

[10] = CCTE_Shafer_MEA_dev_per_network_spike_spike_number_mean: CCTE's Neural Network Formation Assay for Mean Number of Spikes in a Network Spike, Shafer Lab (AID 2284053);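 further: fitted as decrease in spikes per network spike relative to DMSO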
Summary of the method: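 Mean spike count within each network spike, taken in a 0.05 s window at its peak, was recorded on days 5, 7, 9 and 12 and integrated as trapezoidal area under the curve. Rat cortical cultures on MEA plates received continuous compound from day 0, refreshed at medium changes on DIV 5 and 9.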

[11] = CCTE_Shafer_MEA_dev_per_network_spike_spike_percent: CCTE's Neural Network Formation Assay for Percent of Spikes in a Network Spike, Shafer Lab (AID 2284054)
Summary of the method: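 Rat primary cortical neurons were grown on 48-well MEA plates (16 electrodes/well), exposed from plating day 0 through day 12, with treatment renewed on DIV 5 and 9. Percent of spikes within 0.05 s network-spike peaks was measured, summarised as AUC across days 5, 7, 9, 12.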

[12] = CCTE_Shafer_MEA_dev_LDH: CCTE's Lactate Dehydrogenase Assay for Cytotoxicity in the Neural Network Formation Assay, Shafer Lab (AID 2284068; active means hit-call score of the fitted dose curve at least 0.9, where 1 is the maximum;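 further: exposure for twelve days from plating with re-dosing on DIV 5 and 9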)
Summary of the method: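 Primary rat cortical neurons were cultured on PEI-coated MEA plates and exposed from plating through day 12, with compound renewed at medium changes on DIV 5 and 9. LDH activity was read spectrophotometrically; loss of signal versus DMSO indicates reduced viability.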

[13] = CCTE_Shafer_MEA_acute_LDH: CCTE's Lactate Dehydrogenase Assay for Cytotoxicity in the Neural Acute Assay, Shafer Lab (AID 2284086; active means hit-call score of the fitted dose curve at least 0.9, where 1 is the maximum;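 further: active means LDH release rises above DMSO vehicle level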)
Summary of the method: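 Primary rat cortical neurons on 48-well MEA plates, treated on day 13 or 15 post-plating. After the 40-min recording with compound, medium LDH release was read by absorbance at 490 nm. Gain of signal was fitted against DMSO negative control.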

[14] = CCTE_Mundy_HCI_Cortical_Synap_Neur_Matur_NeuriteSpotCountPerNeuriteLength: CCTE's Synaptogenesis and Neurite Maturation Assay in rat cortical cells for Neurite Spot Count per Neurite Length, Mundy Lab (AID 2284210)
Summary of the method: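 Rat primary cortical cultures, AraC added at DIV 5 to suppress glia; chemical exposure from DIV 7 to DIV 12. Fixed cells stained for MAP2 and synaptophysin plus Hoechst; synaptophysin puncta per neurite length quantified by high-content imaging, relative to DMSO.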

[15] = CCTE_Mundy_HCI_Cortical_NOG_NeuriteLength: CCTE's Neurite Outgrowth Assay in rat cortical cells for Neurite Length, Mundy Lab (AID 2284213);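 further: neurites imaged about 48 to 50 h after chemical exposure began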
Summary of the method: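 Neurite length was read by high-content imaging of βIII-tubulin-labelled neurites in rat primary cortical cultures. Activity was fitted relative to DMSO.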

[16] = CCTE_Mundy_HCI_Cortical_Synap_Neur_Matur_NeuriteLength: CCTE's Synaptogenesis and Neurite Maturation Assay in rat cortical cells for Neurite Length, Mundy Lab (AID 2284214)
Summary of the method: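 Rat primary cortical cells were plated, treated with AraC at DIV 5 to arrest glial growth, then chemical-dosed with media change at DIV 7 through DIV 12. Fixed cells stained for MAP2, synaptophysin and Hoechst; neurite length quantified by high-content imaging.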

[17] = CCTE_Mundy_HCI_Cortical_Synap_Neur_Matur_NeuriteSpotCountPerNeuron: CCTE's Synaptogenesis and Neurite Maturation Assay in rat cortical cells for Neurite Spot Count per Neuron Count, Mundy Lab (AID 2284215)
Summary of the method: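 Read-out: neurite-associated synaptophysin puncta per neuron, imaged by high-content analysis after MAP2, synaptophysin and Hoechst staining. Rat primary cortical cultures, dosed DIV 7 through DIV 12; DMSO served as baseline.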

[18] = CCTE_Mundy_HCI_Cortical_Synap_Neur_Matur_SynapseCount: CCTE's Synaptogenesis and Neurite Maturation Assay in rat cortical cells for Synapse Count, Mundy Lab (AID 2284218)
Summary of the method: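 Rat primary cortical cells in 96-well plates received AraC at DIV 5 and were dosed with chemicals at DIV 7 with media change, through DIV 12 (288.33 h). Synapses per neuron counted by high-content imaging of MAP2/synaptophysin/Hoechst staining, versus DMSO baseline.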

[19] = CCTE_Mundy_HCI_hN2_NOG_NeuriteCount: CCTE's Neurite Outgrowth Assay in human hN2 cells for Neurite Count, Mundy Lab (AID 2284219; active means hit-call score of the fitted dose curve at least 0.9, where 1 is the maximum)
Summary of the method: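 In this morphology assay, hNP1-derived neurons received test chemical 2 h post-plating and were fixed two days later in warm paraformaldehyde/sucrose containing Hoechst 33342. Neurites, labelled by rabbit anti-βIII-tubulin (1:800) and Alexa Fluor-488 (1:500), were counted automatically.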

[20] = CCTE_Mundy_HCI_hN2_NOG_NeuriteLength: CCTE's Neurite Outgrowth Assay in human hN2 cells for Neurite Length, Mundy Lab (AID 2284220; active means hit-call score of the fitted dose curve at least 0.9, where 1 is the maximum)
Summary of the method: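 Read-out is neurite length from high-content imaging of βIII-tubulin/Alexa Fluor-488-labelled neurons, referenced to DMSO controls.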

[21] = CCTE_Mundy_HCI_hN2_NOG_NeuronCount: CCTE's Neurite Outgrowth Assay in human hN2 cells for Neuron Count, Mundy Lab (AID 2284221; active means hit-call score of the fitted dose curve at least 0.9, where 1 is the maximum)
Summary of the method: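 Read-out is the number of betaIII-tubulin-positive neurons imaged by automated high-content analysis, with DMSO as negative control.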

[22] = CCTE_Mundy_HCI_hNP1_Pro_ResponderAvgInten: CCTE's Proliferation Assay in human neuroprogenitor cells, Mundy Lab (AID 2284224; active means hit-call score of the fitted dose curve at least 0.9, where 1 is the maximum;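 further: human neural progenitor cells hNP1 derived from WA09 embryonic stem cells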)
Summary of the method: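 Proliferation read as average intensity of BrdU-positive cells, imaged at 26.25 h post-dosing: chemical exposure started after 40–44 h culture, BrdU during final 4 h, paraformaldehyde fixation. Positive-direction fit relative to DMSO.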

[23] = CCTE_Mundy_HCI_Cortical_NOG_NeuronCount: CCTE's Neurite Outgrowth Assay in rat cortical cells for Neuron Count, Mundy Lab (AID 2284236; active means hit-call score of the fitted dose curve at least 0.9, where 1 is the maximum;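 further: neurons counted by imaging betaIII-tubulin and Hoechst stained cortical cells; cells exposed to compound for about 48 hours before fixation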)
Summary of the method: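 Read-out: neuron number by high-content imaging of betaIII-tubulin (Alexa Fluor-488) and Hoechst-labelled rat primary cortical cells.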

[24] = CCTE_Mundy_HCI_hNP1_Casp3_7: CCTE's Caspase-Glo 3/7 Assay in human neuroprogenitor cells for Apoptosis, Mundy Lab (AID 2284240)
Summary of the method: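 Luminescent caspase-3/7 readout, 26.5 h post-dose, in human neural progenitor cells from WA09 embryonic stem cells. Cells grew 40–44 h at 37 °C, 5% CO2 before chemical addition. Activity analysed as signal increase over DMSO baseline.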

[25] = CCTE_Mundy_HCI_Cortical_Synap_Neur_Matur_NeuronCount: CCTE's Synaptogenesis and Neurite Maturation Assay in rat cortical cells for Neuron Count, Mundy Lab (AID 2284242; active means hit-call score of the fitted dose curve at least 0.9, where 1 is the maximum;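 further: hits reduce neuron count versus DMSO baseline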)
Summary of the method: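 Rat primary cortical cells received AraC at DIV 5 to arrest glia, then were dosed with chemicals at DIV 7 through DIV 12. Fixed cells were stained for nuclei, MAP2 and synaptophysin, and neurons were counted by high-content imaging relative to DMSO.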

Measured: AC50

CN(C)C(=O)C(CCN1CCC(O)(c2ccc(Cl)cc2)CC1)(c1ccccc1)c1ccccc1
active: [1] 117 nM and 63.8 nM and 1.19 µM | [2] 92.1 nM and 66.7 nM and 493 nM | [3] 185 nM and 33.1 nM and 526 nM | [4] 581 nM and 249 nM and 2.56 µM | [5] 3 nM and 2.62 µM | [6] 32.8 nM and 102 nM and 172 nM | [7] 612 nM and 41.5 nM and 1.81 µM | [8] 511 nM and 18.7 nM and 1.15 µM | [9] 262 nM and 11.6 nM and 736 nM | [10] 766 nM and 44.5 nM and 2.52 µM | [11] 2.31 µM and 276 nM and 2.68 µM | [12] 4.19 µM and 2.7 µM and 2.94 µM | [14] 14.9 µM | [15] 6.63 µM | [16] 3.22 µM | [17] 3 µM | [18] 3.43 µM | [19] 16 µM | [20] 15.8 µM | [21] 13.9 µM | [22] 50 µM | [23] 12.9 µM | [24] 16.5 µM | [25] 8.36 µM
inactive: [5] | [13]

From PubChem BioAssay (EPA / NIEHS)
